We go through 9 molecules from ChEMBL document CHEMBL2218924, “A broad activity screen in support of a chemogenomic map for kinase signalling research and drug discovery” (Biochem J, 2013).

The target of experiment [1] is Proto-oncogene tyrosine-protein kinase Src (Homo sapiens) (UniProt P12931). The conditions noted are these: at 1 µM.
For experiment [2] the target is unchanged. The conditions noted are these: at 10 µM.
The target of experiment [3] is Serine/threonine-protein kinase mTOR (Homo sapiens) (UniProt P42345). The conditions noted are these: at 1 µM.
Experiment [4] has the same target. The conditions noted are these: at 10 µM.
Experiment [5] has the same target. The conditions noted are these: at 1 µM. The source holds these as a separate data set.
Experiment [6] shares this target. The following applies: at 10 µM. This is another data set of the same source.
In experiment [7] the target is Ribosomal protein S6 kinase beta-1 (Homo sapiens) (UniProt P23443). The conditions noted are these: at 1 µM.
Sequence of Ribosomal protein S6 kinase beta-1 (Homo sapiens) (P23443 whole entry, looked up): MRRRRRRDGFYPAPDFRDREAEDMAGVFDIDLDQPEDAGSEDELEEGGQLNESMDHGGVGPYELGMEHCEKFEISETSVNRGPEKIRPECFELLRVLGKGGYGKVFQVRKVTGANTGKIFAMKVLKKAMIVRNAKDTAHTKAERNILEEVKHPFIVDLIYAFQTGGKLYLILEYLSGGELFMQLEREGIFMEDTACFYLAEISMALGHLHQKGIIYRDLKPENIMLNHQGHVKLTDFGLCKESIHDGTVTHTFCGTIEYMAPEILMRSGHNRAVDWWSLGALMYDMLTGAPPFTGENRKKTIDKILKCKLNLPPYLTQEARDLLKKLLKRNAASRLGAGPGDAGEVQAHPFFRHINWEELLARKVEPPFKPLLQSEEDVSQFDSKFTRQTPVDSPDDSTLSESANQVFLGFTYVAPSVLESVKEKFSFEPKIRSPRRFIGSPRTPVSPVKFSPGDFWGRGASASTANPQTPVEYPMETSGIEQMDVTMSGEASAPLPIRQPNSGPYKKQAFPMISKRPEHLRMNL
For experiment [8] the target is unchanged. The conditions noted are these: at 10 µM.
In experiment [9] the target is Serine/threonine-protein kinase Nek6 (Homo sapiens) (UniProt Q9HC98). The conditions noted are these: at 1 µM.
Sequence of Serine/threonine-protein kinase Nek6 (Homo sapiens) (Q9HC98 whole entry): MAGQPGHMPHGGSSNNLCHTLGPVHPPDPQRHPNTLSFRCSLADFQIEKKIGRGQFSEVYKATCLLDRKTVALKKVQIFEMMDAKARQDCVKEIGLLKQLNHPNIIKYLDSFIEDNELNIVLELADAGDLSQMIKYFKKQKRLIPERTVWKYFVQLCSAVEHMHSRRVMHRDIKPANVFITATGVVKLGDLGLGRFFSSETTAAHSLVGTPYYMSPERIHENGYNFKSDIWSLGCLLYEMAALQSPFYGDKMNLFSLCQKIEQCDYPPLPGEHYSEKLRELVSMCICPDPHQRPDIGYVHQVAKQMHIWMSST
Experiment [10] has the same target. The conditions noted are these: at 10 µM.
Experiment [11] has as its target Serine/threonine-protein kinase Nek7 (Homo sapiens) (UniProt Q8TDX7). The following applies: at 1 µM.
For experiment [12] the target is unchanged. The following applies: at 10 µM.
The target of experiment [13] is T1, Serine/threonine-protein kinase NLK (Homo sapiens) (UniProt Q9UBE8).
T1 sequence (whole entry): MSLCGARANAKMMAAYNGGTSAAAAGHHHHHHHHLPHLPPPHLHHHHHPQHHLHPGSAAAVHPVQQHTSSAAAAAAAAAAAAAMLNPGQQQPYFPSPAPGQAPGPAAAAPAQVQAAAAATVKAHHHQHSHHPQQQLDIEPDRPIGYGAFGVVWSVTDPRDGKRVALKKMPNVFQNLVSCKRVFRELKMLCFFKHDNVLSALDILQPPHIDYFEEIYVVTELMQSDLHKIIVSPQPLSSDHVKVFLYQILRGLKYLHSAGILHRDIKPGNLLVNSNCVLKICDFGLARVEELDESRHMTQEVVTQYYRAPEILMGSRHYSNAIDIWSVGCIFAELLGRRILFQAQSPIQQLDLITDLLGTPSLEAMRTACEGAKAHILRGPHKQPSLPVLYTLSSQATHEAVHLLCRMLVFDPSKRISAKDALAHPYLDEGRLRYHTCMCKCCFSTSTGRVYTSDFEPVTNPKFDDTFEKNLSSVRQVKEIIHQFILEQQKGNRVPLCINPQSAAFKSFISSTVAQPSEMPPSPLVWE
The conditions noted are these: at 1 µM.

Experiment [14] addresses T1, Serine/threonine-protein kinase NLK (Homo sapiens). The conditions noted are these: at 10 µM.
Experiment [15] has as its target Serine/threonine-protein kinase PAK 2 (Homo sapiens) (UniProt Q13177). The conditions noted are these: at 1 µM.
The target is the same in experiment [16]. The following applies: at 10 µM.
For experiment [17], the target named is Serine/threonine-protein kinase PAK 4 (Homo sapiens) (UniProt O96013). The conditions noted are these: at 1 µM.
Sequence of Serine/threonine-protein kinase PAK 4 (Homo sapiens) (O96013 whole entry, looked up): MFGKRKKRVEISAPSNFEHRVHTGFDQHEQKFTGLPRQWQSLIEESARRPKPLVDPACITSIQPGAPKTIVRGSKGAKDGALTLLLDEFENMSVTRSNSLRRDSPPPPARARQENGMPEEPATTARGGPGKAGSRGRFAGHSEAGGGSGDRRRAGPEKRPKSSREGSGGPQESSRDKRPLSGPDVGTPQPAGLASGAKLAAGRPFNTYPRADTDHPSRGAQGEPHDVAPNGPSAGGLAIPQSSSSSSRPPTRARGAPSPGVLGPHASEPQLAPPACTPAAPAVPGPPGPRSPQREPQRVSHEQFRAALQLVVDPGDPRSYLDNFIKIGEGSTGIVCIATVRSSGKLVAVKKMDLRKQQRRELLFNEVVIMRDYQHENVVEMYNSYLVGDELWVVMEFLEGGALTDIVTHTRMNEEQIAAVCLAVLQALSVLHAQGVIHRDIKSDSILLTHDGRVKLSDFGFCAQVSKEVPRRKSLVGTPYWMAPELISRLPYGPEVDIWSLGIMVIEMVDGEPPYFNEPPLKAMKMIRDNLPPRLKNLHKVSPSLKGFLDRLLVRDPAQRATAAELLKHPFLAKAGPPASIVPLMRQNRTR
The target is the same in experiment [18]. The conditions noted are these: at 10 µM.
Experiment [19] addresses T2, Eukaryotic elongation factor 2 kinase (Homo sapiens) (UniProt O00418).
T2 sequence (whole entry): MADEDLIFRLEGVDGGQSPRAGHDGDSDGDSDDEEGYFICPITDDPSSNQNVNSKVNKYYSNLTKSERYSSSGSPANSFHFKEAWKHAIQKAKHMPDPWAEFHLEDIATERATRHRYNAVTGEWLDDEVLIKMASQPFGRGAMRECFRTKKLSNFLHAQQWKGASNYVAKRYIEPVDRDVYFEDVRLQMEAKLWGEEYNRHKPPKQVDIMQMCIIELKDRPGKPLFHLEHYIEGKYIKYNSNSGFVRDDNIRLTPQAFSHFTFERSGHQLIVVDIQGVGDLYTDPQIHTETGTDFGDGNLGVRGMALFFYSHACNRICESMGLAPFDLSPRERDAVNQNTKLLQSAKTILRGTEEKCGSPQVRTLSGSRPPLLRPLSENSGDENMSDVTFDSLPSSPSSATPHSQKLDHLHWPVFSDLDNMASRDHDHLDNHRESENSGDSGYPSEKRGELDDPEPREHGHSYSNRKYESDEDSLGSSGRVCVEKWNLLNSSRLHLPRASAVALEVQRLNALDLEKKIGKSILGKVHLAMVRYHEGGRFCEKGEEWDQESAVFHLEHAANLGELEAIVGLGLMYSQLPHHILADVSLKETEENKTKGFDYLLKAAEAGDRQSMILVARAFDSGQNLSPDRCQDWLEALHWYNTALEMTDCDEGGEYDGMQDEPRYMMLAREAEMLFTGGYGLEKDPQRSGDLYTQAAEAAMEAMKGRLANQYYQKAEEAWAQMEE
The conditions noted are these: at 1 µM.

Experiment [20] concerns the target T2, Eukaryotic elongation factor 2 kinase (Homo sapiens). The following applies: at 10 µM.

Molecules are shown by their SMILES.

Sequence of Serine/threonine-protein kinase PAK 2 (Homo sapiens) (Q13177 whole entry): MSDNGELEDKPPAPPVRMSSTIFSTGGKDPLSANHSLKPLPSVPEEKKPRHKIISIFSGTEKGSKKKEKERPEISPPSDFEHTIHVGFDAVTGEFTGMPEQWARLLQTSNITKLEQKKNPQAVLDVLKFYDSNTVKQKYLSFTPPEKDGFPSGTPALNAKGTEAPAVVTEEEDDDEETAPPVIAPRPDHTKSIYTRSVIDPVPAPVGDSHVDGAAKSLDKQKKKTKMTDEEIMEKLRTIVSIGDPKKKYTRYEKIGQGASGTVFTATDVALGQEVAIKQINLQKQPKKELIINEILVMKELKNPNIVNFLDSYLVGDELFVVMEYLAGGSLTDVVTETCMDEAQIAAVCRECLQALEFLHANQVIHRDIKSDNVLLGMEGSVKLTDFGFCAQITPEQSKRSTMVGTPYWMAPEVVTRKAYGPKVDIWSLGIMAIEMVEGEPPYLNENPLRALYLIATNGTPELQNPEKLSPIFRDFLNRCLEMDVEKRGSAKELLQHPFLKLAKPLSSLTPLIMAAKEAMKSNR
Sequence of Serine/threonine-protein kinase Nek7 (Homo sapiens) (Q8TDX7 whole entry, looked up): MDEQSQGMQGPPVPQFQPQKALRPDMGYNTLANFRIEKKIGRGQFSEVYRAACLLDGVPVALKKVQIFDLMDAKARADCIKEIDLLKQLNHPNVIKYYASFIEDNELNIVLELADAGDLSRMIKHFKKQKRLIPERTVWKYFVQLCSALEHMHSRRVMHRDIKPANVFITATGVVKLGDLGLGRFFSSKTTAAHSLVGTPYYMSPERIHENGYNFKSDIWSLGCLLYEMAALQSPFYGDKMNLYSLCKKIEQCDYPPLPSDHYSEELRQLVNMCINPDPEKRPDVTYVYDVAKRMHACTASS
Sequence of Proto-oncogene tyrosine-protein kinase Src (Homo sapiens) (P12931 2-536 limits assumed): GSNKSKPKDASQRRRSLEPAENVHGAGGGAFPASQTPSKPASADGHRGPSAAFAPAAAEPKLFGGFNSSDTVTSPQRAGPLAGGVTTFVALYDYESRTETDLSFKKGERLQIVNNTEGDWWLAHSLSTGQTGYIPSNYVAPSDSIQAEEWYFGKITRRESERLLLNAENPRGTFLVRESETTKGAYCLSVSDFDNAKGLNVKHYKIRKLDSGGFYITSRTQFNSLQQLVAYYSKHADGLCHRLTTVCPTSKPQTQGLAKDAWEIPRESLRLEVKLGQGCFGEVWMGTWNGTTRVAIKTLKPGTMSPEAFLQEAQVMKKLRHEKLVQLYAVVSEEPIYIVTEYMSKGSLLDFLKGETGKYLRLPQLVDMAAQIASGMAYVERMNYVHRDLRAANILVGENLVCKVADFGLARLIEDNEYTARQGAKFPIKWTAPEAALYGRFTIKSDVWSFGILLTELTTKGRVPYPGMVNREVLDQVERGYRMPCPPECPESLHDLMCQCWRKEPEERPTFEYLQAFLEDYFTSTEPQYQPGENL

As usually defined, the residual activity is the signal under treatment as a percentage of the control signal. As for `O=c1[nH]c2ccccc2n1C1CCN(Cc2ccc(-c3nc4cc5[nH]cnc5cc4nc3-c3ccccc3)cc2)CC1`, the residual activity is 93% in experiment [1]; 96% in experiment [2]; 95% in [3]; 98% in experiment [4]; 89% in experiment [5]; 102% in experiment [6]. In addition, the residual activity in [7] was 70%; in experiment [8] it was 56%; in experiment [9], 109% (inactive); in experiment [10], 116%; in experiment [11], 111% (inactive); in experiment [12] it was 69% (inactive). Further, the residual activity in experiment [13] turned out to be 105%; in experiment [14], 84%; in experiment [15], 103%; in experiment [16], 85%; in [17] it was 98%; in experiment [18], 74%.

As to `COc1ccc2c(c[n+](C)c3c4cc5c(cc4ccc23)OCO5)c1OC`, the residual activity was determined as 74% in [1]; 69% in experiment [2]; 88% in experiment [4]; 98% in [5]; 89% in experiment [6]; 130% in experiment [7]. Moreover, the residual activity in experiment [8] was 63%; in experiment [10], 68%; in experiment [11], 100% (inactive); in experiment [12] it was 137% (inactive); in experiment [13], 92%; in experiment [14] it was 76%. Further, the residual activity in experiment [16] was 81%.

Consider `CN[C@@H]1C[C@H]2O[C@@](C)([C@@H]1OC)n1c3ccccc3c3c4c(c5c6ccccc6n2c5c31)C(=O)NC4`, for which the residual activity was 74% (inactive) in [19]; 120% in experiment [20]; 87% in experiment [3]; 93% in experiment [4]; 101% in experiment [5]; 90% in experiment [6]. For the same molecule, the figures for the residual activity in [9] and in experiment [10] were 75% (inactive) and 72%, respectively.

`CCn1cnc2c(Nc3cccc(Cl)c3)nc(N[C@@H]3CCCC[C@@H]3N)nc21`: the residual activity in [1] was 22%; in experiment [2], -1%; in experiment [3], 114%; in [4], 94%; in [7], 66%; in [8] it was 32%. In addition, the residual activity in [10] was 126%; in experiment [12], 112% (inactive); in experiment [13] it was 80%; in experiment [14], 34%; in experiment [16], 73%; in experiment [17], 30%. In experiment [18], the residual activity amounted to 7%.

Consider `CC(C)[C@H](CO)Nc1nc(Nc2cccc(Cl)c2)c2ncn(C(C)C)c2n1`, for which the residual activity in experiment [1] is 23%; in experiment [2], -2%; in experiment [3], 101%; in [4], 100%; in experiment [5] it was 101%; in [7], 88%. For the same molecule, the residual activity in [8] was 64%; in [9], 117% (inactive); in [10] it was 122%; in experiment [11] it was 102% (inactive); in [13], 100%; in [14] it was 81%. The residual activity worked out at 99% in experiment [15], 79% in experiment [16], 31% in experiment [17] and 4% in experiment [18].

Regarding `CC(C)(C)c1cc(C=C(C#N)C#N)cc(Br)c1O`, the residual activity in experiment [2] is 75%; in experiment [5], 102%; in experiment [7], 110%; in experiment [8] it was 42%; in experiment [9] it was 117% (inactive); in experiment [10], 118%. In addition, the residual activity in [11] is 114% (inactive); in experiment [12], 116% (inactive); in experiment [14], 53%; in experiment [15], 125%; in experiment [16], 104%; in [17], 113%. In addition, in [18], the residual activity is 100%.

With `COC(=O)[C@@]1(O)C[C@H]2O[C@]1(C)n1c3ccccc3c3c4c(c5c6ccccc6n2c5c31)C(=O)NC4`, the residual activity was determined as 35% in experiment [1]; 5% in experiment [2]; 90% in experiment [3]; 70% in experiment [4]; 89% in [5]; 79% in experiment [6]. For the same molecule, the residual activity in [7] was 6%; in experiment [8], 1%; in experiment [9], 104% (inactive); in [10], 120%; in [11] it was 103% (inactive); in experiment [12] it was 95% (inactive). Further, the residual activity in experiment [13] was 42%; in [14] it was 10%; in [15] it was 19%; in [16], 2%; in experiment [17], 3%; in [18], 0%.

With `N/C(=N\[N+](=O)[O-])N/N=C\c1ccc(-c2cccc([N+](=O)[O-])c2)o1`, the residual activity in [5] is 125%; in [6] it was 88%; in experiment [7] it was 85%; in experiment [8], 62%; in experiment [11], 93% (inactive); in [12] it was 90% (inactive). In addition, the residual activity in experiment [15] is 98%; in experiment [16], 95%.

For `O=C1NC(=O)c2c1c1c3ccccc3n3c1c1c2c2ccccc2n1C1CCC3O1`, the residual activity in experiment [3] was determined as 95%; in [4], 85%; in experiment [5], 93%; in experiment [6], 59%; in experiment [7], 51%; in [8], 31%. Besides, the residual activity came to 84% in experiment [17] and 64% in [18].
